Results from PubChem BioAssay (NCATS).
Values joined by “and” are separate entries in the source; they are usually repeats but may differ in a detail not shown here. Equal values may be shown once. Results filed as inconclusive are left out. Active and inactive are the calls of the source. Unless noted, no rule for the calls is given here.

Columns and labels:
[1] = qHTS Assay for Identifying Gametocytocidal Compounds (AID 743244; active = well fitted curve in the direction sought with a large enough effect; an effect the other way counts as inactive or inconclusive; also: potency is read from the fitted curve at half-maximal effect;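 as to max response: % is scaled to controls: 0 for no effect and ±100 for the full control effect; actives lower the fluorescent signal which means gametocytes are killed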); conditions: P. falciparum 3D7 stage III-V gametocytes, alamarBlue, 72 h; max response: stronger effect = lower value
In short: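 A resazurin-based viability read-out was applied to mature P. falciparum gametocytes: 72 h compound treatment, then 24 h dye incubation, with falling fluorescence signalling gametocytocidal effect.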

[2] = qHTS profiling for inhibitors of Plasmodium falciparum (3D7) proliferation (AID 743322);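 also: infected erythrocytes exposed to compound for 72 h before lysis; 100% = DMSO vehicle wells and 0% = 0.29 µM artemisinin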; conditions: P. falciparum 3D7 proliferation; at 28.7 µM (top of the series) unless noted
In short: (§1)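 Parasite DNA was quantified by SYBR Green I fluorescence (ex 485, em 535 nm) after overnight lysis in saponin/Triton buffer at room temperature. Cultures at 0.3% parasitemia and 2.5% hematocrit were first exposed to compound for 72 h at 37 C; signals were normalised to artemisinin (0.29 uM) and vehicle wells.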

[3] = qHTS profiling for inhibitors of Plasmodium falciparum (DD2) proliferation (AID 743323); conditions: lower = more inhibition; at 28.7 µM (top of the series) unless noted
In short: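 Parasite DNA quantified by SYBR Green fluorescence (ex 485, em 535 nm) after saponin/Triton lysis and overnight dark incubation. Cultures: 0.3% parasitemia, 2.5% hematocrit, 72 h, 37 C; data scaled between DMSO and 0.29 uM artemisinin.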

[4] = qHTS profiling for inhibitors of Plasmodium falciparum (HB3) proliferation (AID 743324; active = well fitted curve in the direction sought with a large enough effect; an effect the other way counts as inactive or inconclusive;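 also: 100% = DMSO vehicle wells and 0% = artemisinin-treated control wells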); conditions: Plasmodium falciparum HB3 blood-stage proliferation; at 28.7 µM (top of the series) unless noted
In short: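 SYBR Green fluorescence (485 ex/535 em) of lysed cultures, incubated overnight at room temperature in the dark, quantifies parasite DNA. Infected erythrocytes at 0.3% parasitemia and 2.5% hematocrit were exposed 72 h; values normalized to DMSO and 0.29 uM artemisinin controls.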

[5] = qHTS profiling of the MIPE4 collection as inhibitors of Plasmodium falciparum (3D7) proliferation (AID 743344);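 also: scaled between DMSO vehicle wells and 0.29 µM artemisinin as full inhibition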; conditions: P. falciparum 3D7 in erythrocytes, SYBR Green DNA fluorescence, 72 h; at 28.5 µM (top of the series) unless noted
In short: as §1

[6] = qHTS profiling of the MIPE4 collection as inhibitors of Plasmodium falciparum (DD2) proliferation (AID 743345); conditions: P. falciparum Dd2 in erythrocytes, SYBR Green DNA, 72 h; at 28.5 µM (top of the series) unless noted
In short: as §1

[7] = qHTS profiling of the MIPE4 collection as inhibitors of Plasmodium falciparum (DD2) proliferation (Rep 2) (AID 743346); conditions: P. falciparum Dd2 in erythrocytes, SYBR Green DNA, 72 h; at 28.5 µM (top of the series) unless noted
In short: as §1

[8] = qHTS profiling of the MIPE4 collection as inhibitors of Plasmodium falciparum (HB3) proliferation (AID 743347);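 also: plate controls were DMSO vehicle wells for no effect and artemisinin wells for full effect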; conditions: P. falciparum HB3 in erythrocytes, SYBR Green DNA, 72 h; at 28.5 µM (top of the series) unless noted
In short: as §1

| SMILES | max response [1] | remaining parasite growth % (stronger effect = lower value) [2] [%] | activity, percent of control [3] [%] | remaining proliferation (% of control), lower = more inhibition [4] [%] | parasite growth, % of DMSO control [5] | parasite growth remaining, % of DMSO control (lower = more inhibition) [6] | parasite growth, % of control (lower = inhibition) [7] | growth, % of control [8] | Potency [1] |
| --- | --- | --- | --- | --- | --- | --- | --- | --- | --- |
| CCCCCCCc1ccc(CCc2cccc(O)c2C(=O)O)cc1 | 25.6% (inactive) | 93 | 88.3 | 58.6 | 68.8% | 99.9% | 66.9% | 81.6% |  |
| COc1ccc(-c2c(-c3ccc(O)cc3O)n[nH]c2C)cc1 | 3.95% (inactive) | 1.98 | 5.32 | 0.491 | 47% [at 57.5 µM] | 61.8% [at 57.5 µM] | 45.5% [at 57.5 µM] | 106% [at 57.5 µM] |  |
| CC(=O)NC(C)c1ccc(Oc2ccc(OC(C)C)cc2)cc1 (stereo not given) | -4.97% (inactive) |  | 93.5 | 95.2 | 23.1% | 10.5% | 8.63% | 20.1% |  |
| O=C1[C@H](Cc2ccc(O)cc2)N2C(=O)CCN(C(=O)NCc3ccccc3)[C@H]2CN1Cc1cccc2ccccc12 | -13% (inactive) |  | 43.6 | -0.183 | 5.06% | 56% | 40.6% | 12.1% |  |
| S=C(NCc1ccc2c(c1)OCO2)N1CCN(c2ncnc3c2oc2ccccc23)CC1 | -9.54% (inactive) |  | 87.1 | 28.7 | 20.8% [at 57.5 µM] | 66.7% [at 57.5 µM] | 63.5% [at 57.5 µM] | 30.4% [at 57.5 µM] |  |
| CNCc1ccc(-c2[nH]c3cc(F)cc4c3c2CCNC4=O)cc1 |  | 28.7 | 77.5 | 54 | 47.4% | 85% | 51.1% | 18.7% | 29.6 µM (active) |
| Cc1cc(-c2ccc(CC(=O)Nc3ccc(-c4cccnc4)cc3)cc2)ccn1 | 17.3% (inactive) | 75 | 88.9 | 6.55 | 32.3% | 95.7% | 110% | 63.6% |  |
| COc1cc(Oc2ccnc3cc(OC)c(OC)cc23)ccc1NC(=O)NC(C)c1nccs1 (stereo not given) | 6.55% (inactive) | 69.7 | 56.8 | 16.5 | 22.7% | 85.4% | 40.3% | 71.5% |  |
| CN(C)C(=O)c1ccc(S(=O)(=O)c2ccc(NC(=O)[C@@](C)(O)C(F)(F)F)c(Cl)c2)cc1 | 2.79% (inactive) | 67.3 | 97.4 |  | 34.8% | 96.7% | 95.9% | 62% |  |
| Nc1nc2[nH]cc(CCc3ccc(C(=O)N[C@@H](CCC(=O)O)C(=O)O)cc3)c2c(=O)[nH]1 | 97.2% (inactive) and -5.73% (inactive) |  | 10.6 | 4.66 | 55.6% | 48.3% | 26.3% | 139% |  |
| CS(=O)(=O)Oc1ccc2c(NC(N)=O)c(C(=O)c3ccc(Cl)cc3Cl)oc2c1 | 25% (inactive) | 75.4 | 83.2 | 94.7 | 49.8% | 82.7% | 33.3% | 13.6% |  |
| Cc1ccc2c(c1)C(=O)[C@@]1(O)CCN(c3ccccc3)C1=N2 | -1.35% (inactive) |  | 112 | 36.1 |  |  |  |  |  |
| O=c1ncn2nc(Sc3ccc(F)cc3F)ccc2c1-c1c(Cl)cccc1Cl | 5.63% (inactive) | 32.8 | 80.3 | 23.8 | 17.6% | 76.3% | 18.7% | 13.6% |  |
| CCn1c(-c2nonc2N)nc2cnc(Oc3cccc(NC(=O)c4ccc(OCCN5CCOCC5)cc4)c3)cc21 | 33.1% (inactive) |  | 20.7 | 14.7 | 13.1% | 57.9% | 22.1% | 3.64% |  |
| O=C(OCC#CCSc1nnc(-c2ccc3ccccc3c2)o1)c1cc2ccccc2s1 | 9.28% (inactive) |  | 105 | 125 |  |  |  |  |  |
| Cc1cc(-c2nnc3n2CCCCC3)c(C)n1-c1ccc(F)cc1 |  |  | 9.31 | 0.91 |  |  |  |  | 18.7 µM (active) |
| COc1ccccc1-c1cccc(-c2c(O)c3cc(C#N)c(Cl)cc3[nH]c2=O)c1 | 99.8% (inactive) | 97.4 | 76 | 74.9 | 37.5% [at 57.5 µM] | 84.4% [at 57.5 µM] | 32.5% [at 57.5 µM] | 14.1% [at 57.5 µM] |  |
